The values below come from PubChem BioAssay (Tox21).

In experiment [1] the target is Acetylcholinesterase (Homo sapiens) (UniProt P22303). Briefly: Acetylcholinesterase (AChE) small molecule antagonists: colormetric cell-based qHTS assay (AID 1347395). Note: nearly all actives have a fitted effect of over 30% in size. Note: potency is the fitted concentration of half-maximal effect. Summed up:
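Colorimetric readout: DTNB quantifies thiocholine from acetylthiocholine hydrolysed by endogenous AChE of SH-SY5Y cells (2,000/well, plated overnight). Compound pretreatment 30 min, substrate incubation 90 min, both 37 C.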

For experiment [2] the target is unchanged. The experiment in a line: Acetylcholinesterase (AChE) small molecule antagonists: enzyme-based qHTS assay (AID 1347397). Note: nearly all actives have a fitted effect of over 55% in size. Note: potency is the fitted concentration of half-maximal effect. As to conditions: Potency: AChE enzyme activity inhibition; outcome: AChE enzyme activity inhibition. In outline:
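Recombinant human AChE (50 mU/mL) preincubated with compound 30 min at room temperature; acetylthiocholine plus DTNB then added, and thiocholine formation read colorimetrically after 10 min at room temperature. DMSO served as vehicle control.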

The target is the same in experiment [3]. Briefly: Acetylcholinesterase (AChE) small molecule antagonists: fluorescence cell-based qHTS assay (AID 1347398). Note: nearly all actives have a fitted effect of over 50% in size. Note: potency is the fitted concentration of half-maximal effect. As to conditions: Potency: AChE activity; outcome: AChE activity. In outline: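 SH-SY5Y cells (2000/well), attached overnight, incubated with compound 30 min at 37 C. Acetylthiocholine plus Thiolite Green then added for 40 min at room temperature. Thiocholine fluorescence (Ex/Em 490/520 nm) reports cellular AChE activity.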

The target is the same in experiment [4]. The experiment in a line: Acetylcholinesterase (AChE) small molecule antagonists: enzyme-based qHTS assay with human liver microsomes (AID 1347399). Note: nearly all actives have a fitted effect of over 60% in size. As to conditions: Potency: qHTS inhibition; outcome: qHTS inhibition. In outline:
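Recombinant human AChE (50 mU/mL in the enzyme mix) and human liver microsomes (0.25 mg/mL final) were preincubated with compound and NADPH (0.25 mg/mL final) for 30 min at 37 C. Acetylthiocholine/DTNB was then added; thiocholine was read colorimetrically after 10 min at room temperature.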

Unmarked numbers belong to inactive results. Results filed as inconclusive are left out. Active and inactive are the calls of the source. Calls come from the whole dose curve.

Chain of Acetylcholinesterase (Homo sapiens) (P22303 whole entry, looked up): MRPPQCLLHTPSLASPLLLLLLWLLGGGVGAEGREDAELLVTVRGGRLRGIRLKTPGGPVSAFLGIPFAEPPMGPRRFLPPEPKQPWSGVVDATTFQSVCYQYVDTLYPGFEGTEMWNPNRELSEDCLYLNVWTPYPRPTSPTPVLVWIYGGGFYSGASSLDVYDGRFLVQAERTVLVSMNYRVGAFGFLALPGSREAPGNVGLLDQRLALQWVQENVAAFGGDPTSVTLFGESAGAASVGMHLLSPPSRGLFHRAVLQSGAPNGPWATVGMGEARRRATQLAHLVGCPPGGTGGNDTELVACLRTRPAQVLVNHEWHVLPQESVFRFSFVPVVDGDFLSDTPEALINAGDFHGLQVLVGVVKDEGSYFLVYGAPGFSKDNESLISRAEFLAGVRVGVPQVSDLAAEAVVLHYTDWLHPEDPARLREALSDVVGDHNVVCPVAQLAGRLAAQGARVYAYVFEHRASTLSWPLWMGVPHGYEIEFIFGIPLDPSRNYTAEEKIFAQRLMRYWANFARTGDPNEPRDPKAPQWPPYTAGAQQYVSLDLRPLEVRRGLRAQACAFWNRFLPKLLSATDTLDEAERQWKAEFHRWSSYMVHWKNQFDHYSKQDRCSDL

In the case of `O=C(OCc1ccccc1)C(=O)OCc1ccccc1`, the Potency result in experiment [1], in experiment [2], in experiment [3] and in experiment [4] was “inactive” in each case.
With `CCNc1nc(NC(C)CC)nc(OC)n1` (configuration not stated), the Potency entry in experiment [1], in experiment [2], in experiment [3] and in experiment [4] was “inactive” in each case.
With `CC(C)(O)CCCC1=CCC(C=O)CC1` (configuration not stated), the Potency entry in experiment [1], in experiment [2], in experiment [3] and in experiment [4] was “inactive” throughout.
For `CC(C)=CCCC(C)C=O` (configuration not stated), the Potency result in experiment [1], in experiment [2], in experiment [3] and in experiment [4] was “inactive” each time.
Consider `CCCCOc1ccc(C(=O)CCN2CCCCC2)cc1`, for which the Potency is 12.3 µM (active) in experiment [1], 27.5 µM (active) in experiment [2] and 12.3 µM (active) in experiment [3]. Moreover, in experiment [4], the Potency entry is “inactive”.
Consider `O=C1NC(=O)c2cc([N+](=O)[O-])ccc21`, for which the Potency entry in experiment [1], in experiment [2], in experiment [3] and in experiment [4] was “inactive” in each case.
As to `Sc1nc2ccccc2s1`, the Potency entry in experiment [1], in experiment [2], in experiment [3] and in experiment [4] was “inactive” throughout.
Consider `COc1cccc(Br)c1`, for which the Potency entry in experiment [1], in experiment [2], in experiment [3] and in experiment [4] was “inactive” throughout.
In the case of `C#C[C@]1(OC(C)=O)CC[C@H]2[C@@H]3CCC4=C/C(=N/O)CC[C@@H]4[C@H]3CC[C@@]21CC`, the Potency result in experiment [1], in experiment [2], in experiment [3] and in experiment [4] was “inactive” each time.
Consider `CCCCCCCCCOC(=O)c1ccccc1C(=O)OCCCCCCCCC`, for which the Potency result in experiment [1], in experiment [2], in experiment [3] and in experiment [4] was “inactive” each time.
Take `CC(C)(C)NCC(O)COc1cccc2c1C[C@H](O)[C@H](O)C2` (some centres not stated): the Potency result in experiment [1], in experiment [2], in experiment [3] and in experiment [4] was “inactive” throughout.
Regarding `C1C2OC2C2C1C1CC2C2OC12` (configuration not stated), the Potency entry in experiment [1], in experiment [2], in experiment [3] and in experiment [4] was “inactive” each time.
Take `CC(C)Cc1ccc(C(C)C(=O)OCc2ccccn2)cc1` (configuration not stated): the Potency result in experiment [1], in experiment [2], in experiment [3] and in experiment [4] was “inactive” each time.
In the case of `CC(=O)Oc1cc2c(s1)CCN(C(C(=O)C1CC1)c1ccccc1F)C2` (configuration not stated), the Potency entry in experiment [1], in experiment [2], in experiment [3] and in experiment [4] was “inactive” in each case.
On to `CC(C)c1ccc(C#N)cc1`, for which the Potency entry in experiment [1], in experiment [2], in experiment [3] and in experiment [4] was “inactive” each time.
With `O=C(OCCc1ccccc1)c1ccccc1`, the Potency entry in experiment [1], in experiment [2], in experiment [3] and in experiment [4] was “inactive” throughout.
On to `O=C(O)c1c(Cl)cccc1Cl`, for which the Potency result in experiment [1], in experiment [2], in experiment [3] and in experiment [4] was “inactive” each time.
In the case of `CC(=O)NC(=O)c1ccccc1O`, the Potency result in experiment [1], in experiment [2], in experiment [3] and in experiment [4] was “inactive” throughout.
With `Cc1ccc(/C=N/n2c(-c3ccccc3)csc2=S)cc1`, the Potency result in experiment [1], in experiment [2], in experiment [3] and in experiment [4] was “inactive” throughout.
For the molecule `Nc1ccccc1O`, the Potency result in experiment [1], in experiment [2], in experiment [3] and in experiment [4] was “inactive” throughout.
Consider `CC(O)C(C)O` (configuration not stated), for which the Potency entry in experiment [1], in experiment [2], in experiment [3] and in experiment [4] was “inactive” throughout.
For `Oc1ccc(Nc2ccccc2)cc1`, the Potency result in experiment [1], in experiment [2], in experiment [3] and in experiment [4] was “inactive” each time.
For the molecule `CCOC(=O)N1CCC(Nc2ccc(Cl)cc2N)CC1`, the Potency result in experiment [1], in experiment [2], in experiment [3] and in experiment [4] was “inactive” each time.
For the molecule `CC(C)(C)C1(CCc2ccc(Cl)cc2)CO1` (configuration not stated), the Potency entry in experiment [1], in experiment [2], in experiment [3] and in experiment [4] was “inactive” each time.
Regarding `CCOc1ccc2c(c1)C(C)CC(C)(C)N2` (configuration not stated), the Potency entry in experiment [1], in experiment [2], in experiment [3] and in experiment [4] was “inactive” each time.
For `COc1ccc(-c2ccc3cc(C(=O)O)ccc3c2)cc1C12CC3CC(CC(C3)C1)C2`, the Potency entry in experiment [1], in experiment [2], in experiment [3] and in experiment [4] was “inactive” throughout.
For the molecule `CC(CN=Cc1ccccc1O)N=Cc1ccccc1O` (configuration not stated), the Potency entry in experiment [1], in experiment [2], in experiment [3] and in experiment [4] was “inactive” in each case.
As to `CO[C@H]1C=CO[C@@]2(C)Oc3c(C)c(O)c4c(O)c(cc(O)c4c3C2=O)NC(=O)/C(C)=C\C=C/[C@H](C)[C@H](O)[C@@H](C)[C@@H](O)[C@@H](C)[C@H](OC(C)=O)[C@@H]1C`, the Potency result in experiment [1], in experiment [2], in experiment [3] and in experiment [4] was “inactive” in each case.
In the case of `Cc1ccnc2ccccc12`, the Potency result in experiment [1], in experiment [2], in experiment [3] and in experiment [4] was “inactive” throughout.
Regarding `CCCCCCCCCCCl`, the Potency entry in experiment [1], in experiment [2], in experiment [3] and in experiment [4] was “inactive” in each case.
Consider `Cc1cc(CC(=O)O)c(C)n1-c1ccc(Cl)cc1`, for which the Potency entry in experiment [1], in experiment [2], in experiment [3] and in experiment [4] was “inactive” each time.
As for `CN(C)CCCOc1nn(Cc2ccccc2)c2ccccc12`, the Potency result in experiment [1], in experiment [2], in experiment [3] and in experiment [4] was “inactive” each time.
As to `Nc1ccn([C@@H]2O[C@H](CO)[C@@H](O)C2(F)F)c(=O)n1`, the Potency result in experiment [1], in experiment [2], in experiment [3] and in experiment [4] was “inactive” in each case.
On to `CCO[Si](C)(C)OCC`, for which the Potency entry in experiment [1], in experiment [2], in experiment [3] and in experiment [4] was “inactive” in each case.
Turning to `CCCCCCCCCCCCN(CCCCCCCCCCCC)CCCCCCCCCCCC`, the Potency entry in experiment [1], in experiment [2], in experiment [3] and in experiment [4] was “inactive” each time.
On to `CC(C)=CCC/C(C)=C\C#N`, for which the Potency result in experiment [1], in experiment [2], in experiment [3] and in experiment [4] was “inactive” throughout.
For `CC(C)NCCCC1(C(N)=O)c2ccccc2-c2ccccc21`, the Potency result in experiment [1], in experiment [2], in experiment [3] and in experiment [4] was “inactive” throughout.
In the case of `Cc1c(NC(C)C)c(=O)n(-c2ccccc2)n1C`, the Potency result in experiment [1], in experiment [2], in experiment [3] and in experiment [4] was “inactive” in each case.
Take `COc1ccc2cc(CCC(C)=O)ccc2c1`: the Potency entry in experiment [1], in experiment [2], in experiment [3] and in experiment [4] was “inactive” in each case.
`O=C(O)/C=C/c1ccc(/C=C/C(=O)O)cc1`: the Potency entry in experiment [1], in experiment [2], in experiment [3] and in experiment [4] was “inactive” in each case.
Turning to `O=P(O)(O)Oc1ccccc1`, the Potency result in experiment [1], in experiment [2], in experiment [3] and in experiment [4] was “inactive” throughout.
Regarding `C=Cc1ccc(C=C)cc1`, the Potency entry in experiment [1], in experiment [2], in experiment [3] and in experiment [4] was “inactive” each time.
Turning to `CCCC(C)C=O` (configuration not stated), the Potency entry in experiment [1], in experiment [2], in experiment [3] and in experiment [4] was “inactive” throughout.
